Values without a mark were called inactive. The source made the active and inactive calls.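 The calls were made as follows: active = luciferase signal above three times the same-plate solvent-only control wells; inactive = the rest.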

In the experiment the target is Mitogen-activated protein kinase 7 (Homo sapiens) (UniProt Q13164). Nature of the experiment: Gal4-ERK5 driven luciferase induction – cell-based, HTS, primary screen (AID 1508626).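 Also: luciferase driven by Gal4-ERK5 fusion binding five Gal4 sites before minimal TATA.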 The note with it: HeLa Gal4-ERK5 transactivation, 18 h, at 5 µM, hits give high values.
Sequence of Mitogen-activated protein kinase 7 (Homo sapiens) (Q13164 whole entry, looked up, the tested form may be a part): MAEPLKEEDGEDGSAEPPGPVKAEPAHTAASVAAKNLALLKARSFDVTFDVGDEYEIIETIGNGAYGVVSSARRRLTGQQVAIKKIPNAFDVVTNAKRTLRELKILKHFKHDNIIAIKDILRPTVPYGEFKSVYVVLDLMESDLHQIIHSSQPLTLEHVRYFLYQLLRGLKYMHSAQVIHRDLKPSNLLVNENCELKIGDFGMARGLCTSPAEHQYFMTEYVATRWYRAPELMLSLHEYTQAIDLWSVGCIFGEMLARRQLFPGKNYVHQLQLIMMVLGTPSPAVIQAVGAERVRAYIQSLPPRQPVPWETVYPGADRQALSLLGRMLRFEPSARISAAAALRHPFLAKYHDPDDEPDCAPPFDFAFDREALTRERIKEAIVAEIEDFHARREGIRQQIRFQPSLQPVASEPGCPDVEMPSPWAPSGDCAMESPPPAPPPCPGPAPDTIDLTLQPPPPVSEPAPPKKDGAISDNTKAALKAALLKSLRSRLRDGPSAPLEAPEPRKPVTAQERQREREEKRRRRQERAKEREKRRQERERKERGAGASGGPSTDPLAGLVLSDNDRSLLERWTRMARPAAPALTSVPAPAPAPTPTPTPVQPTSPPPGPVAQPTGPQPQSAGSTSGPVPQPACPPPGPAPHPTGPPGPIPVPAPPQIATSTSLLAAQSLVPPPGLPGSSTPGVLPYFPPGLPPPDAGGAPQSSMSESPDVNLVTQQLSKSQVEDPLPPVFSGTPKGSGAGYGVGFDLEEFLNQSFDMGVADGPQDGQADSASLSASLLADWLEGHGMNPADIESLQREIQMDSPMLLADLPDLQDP
On to `C[C@H](CCC(=O)O)[C@H]1CC[C@H]2[C@@H]3[C@H](O)C[C@@H]4C[C@H](O)CC[C@]4(C)[C@H]3C[C@H](O)[C@]12C`, for which the luciferase signal is 28 AU.
The value for `C=C(C)CCCC(C)CCOC(C)=O` (centres undefined) was 68 AU; that for `C[C@H]1[C@H](C)CC[C@]2(C(=O)O)CC[C@]3(C)C(=CC[C@@H]4[C@@]5(C)C[C@@H](O)[C@H](O)[C@@](C)(CO)[C@@H]5[C@H](O)C[C@]43C)[C@H]12` was 48 AU; that for `COc1ccc(C2CC(=O)c3ccc(OC)cc3O2)cc1` (centres undefined) was 84 AU.
In the case of `COc1cc(OC)c2c(=O)c(-c3ccccc3)coc2c1`, the luciferase signal was 68 AU.
The same measure for `COc1ccc(-c2coc3cc(OC)cc(OC)c3c2=O)cc1`: 60 AU; for `CC1(C)CC[C@]2(C(=O)O)CC[C@]3(C)C(=CC[C@@H]4[C@@]5(C)CC[C@H](O)[C@@](C)(CO)[C@@H]5CC[C@]43C)[C@@H]2C1`: 76 AU; for `CC1(C)C[C@@H]2C(=O)CC[C@H]3O[C@]3(C)CC[C@H]21`: 44 AU.
The value for `COc1cccc2c1CCC1=CC(=O)CC[C@@]12C` was 40 AU.
Turning to `CC1(C)C(=O)C=C[C@@]2(C)C1C=C[C@]1(C)C2CC[C@@]2(C)[C@H](c3ccoc3)OC(=O)C3OC321` (some centres undefined), the luciferase signal is 40 AU.
The same measure for `O=c1oc2ccccc2cc1O`: 36 AU; for `COC1=C(O)c2cc3oc(C(C)=O)c(O)c3c(O)c2C(=O)C1=O`: 52 AU; for `COc1ccc(C(C)=O)c(OC)c1`: 76 AU.
On to `CC(=O)O[C@H]1CC[C@@]2(C)[C@H](CC[C@@H]3[C@@H]2CC[C@]2(C)[C@@H]4[C@H](C[C@@H]32)O[C@]2(CC[C@@H](C)CO2)[C@H]4C)C1`, for which the luciferase signal was 44 AU.
In the case of `CC1(C)[C@@H](O)CC[C@]2(C)[C@H]3C(=O)C=C4[C@H]5C[C@@](C)(C(=O)O)CC[C@]5(C)CC[C@@]4(C)[C@]3(C)CC[C@@H]12`, the luciferase signal is 24 AU.
The value for `COc1cc(OC)c2c(=O)c(OC)c(-c3ccc(OC)c(OC)c3)oc2c1` was 68 AU.
`CC1(C)C2CC(=O)O[C@@]3(C)C4=CC(=O)O[C@@H](c5ccoc5)[C@]4(C)CCC3[C@@]2(C)C=C[C@H]1O` (some centres undefined): the luciferase signal was 20 AU.
The value for `C/C1=C\CCC(=O)C2CC(C)(C)C2CC1` (centres undefined) was 60 AU; that for `COC(=O)CC1C(C)(C)C(OC(C)=O)[C@@H]2[C@@H](OC(C)=O)[C@]34O[C@@]2(O)[C@]1(C)C3CC[C@]1(C)C4=CC(=O)O[C@H]1c1ccoc1` (some centres undefined) was 12 AU; that for `O=C(NCO)c1cccnc1` was 68 AU.
Turning to `COC(=O)C1=CO[C@@H](O[C@@H]2O[C@H](CO)[C@@H](O)[C@H](O)[C@H]2O)[C@@H]2[C@@H](C)[C@@H](O)C[C@H]12`, the luciferase signal was 20 AU.
The same measure for `C[C@@H]1CC[C@@]2(OC1)O[C@H]1C[C@H]3[C@@H]4CC[C@H]5C[C@@H](O)CC[C@]5(C)[C@H]4CC[C@]3(C)[C@H]1[C@@H]2C`: 36 AU; for `C=C1C2CCC3(C)C(c4ccoc4)OC(=O)CC13OC1CC(OC(C)=O)C(C)(C)C(CC(=O)OC)C12C` (centres undefined): 56 AU; for `CC(C)=CCc1c2c(c(O)c3c(=O)c(O)c(-c4ccccc4)oc13)C=CC(C)(C)O2`: 64 AU.
The same measure for `COC(=O)c1c(OC)cc2c(c1C)Oc1c(Cl)c(OC(C)=O)c(Cl)c(C)c1C(=O)O2`: 44 AU; for `C/C(=C\CO)CCC[C@H](C)CCC[C@H](C)CCCC(C)C`: 72 AU; for `C[N+]1(C)C[C@H](O)C[C@H]1C(=O)[O-]`: 60 AU.
Take `COC(=O)[C@@H]1OC(=O)[C@H]2O[C@@]23[C@@]1(C)CCC1[C@@]2(C)CCC(=O)C(C)(C)C2C[C@@H](OC(C)=O)[C@]13C` (some centres undefined): the luciferase signal is 40 AU.
The value for `CC(=O)/C=C\[C@@H]1[C@@]2(C)CCCC(C)(C)C2CC[C@@]1(C)O` (some centres undefined) was 348 AU (active).
The same measure for `CCCCCC/C=C\CCCCCCCc1cccc(O)c1C(=O)O`: 76 AU.
`COC(=O)CC[C@@H](C)[C@H]1CC[C@H]2[C@@H]3[C@H](O)C[C@@H]4C[C@H](O)CC[C@]4(C)[C@H]3C[C@H](O)[C@]12C`: the luciferase signal is 252 AU (active).
The same measure for `COc1cc(/C=C/CO)ccc1O`: 96 AU; for `CC(=O)O[C@@H]1C[C@H]2C(C)(C)[C@@H](O)CC[C@]2(C)[C@H]2CC[C@@]3(C)[C@H](c4ccoc4)OC(=O)[C@H]4O[C@]43[C@@]21C`: 108 AU; for `CC1C2[C@]3(CC[C@H]1C)CCC1(C)[C@@]2(C=CC2[C@@]4(C)CCC(=O)C(C)(C)C4CC[C@]21C)OC3=O` (some centres undefined): 100 AU.
Regarding `CC(=O)OC1CCC2(O)CC1(C)CCC1C2CC1(C)C` (centres undefined), the luciferase signal was 36 AU.
The same measure for `COc1ccc(-c2cc(=O)c3ccccc3o2)cc1`: 112 AU; for `CCC(=O)OC1[C@@H]2CC3=C4CC(=O)O[C@@H](c5ccoc5)[C@]4(C)CCC3[C@@](C)(C2=O)[C@@H](CC(=O)OC)C1(C)C` (some centres undefined): 20 AU.
The same measure for `COC(=O)C[C@H]1C2(C)CC34OC5(C)O[C@@]6([C@H](OC)C(OC(=O)C(C)C)[C@]7(C)C(/C(=C(/OC)C(C)C)C(=O)O[C@H]7c7ccoc7)[C@@]6(O5)[C@H](OC)[C@@]3(OC)C2OC(C)=O)[C@]14C` (some centres undefined): 20 AU.
The value for `COC(=O)[C@@H]1OC(=O)C2OC23[C@@]1(C)CCC1[C@]2(C)C(C[C@H](O)[C@]13C)C(C)(C)[C@H](OC(C)=O)C[C@@H]2OC(C)=O` (some centres undefined) was 24 AU.

The record behind these values is PubChem BioAssay.
